# PubChem BioAssay (EPA / NIEHS)
# Inconclusive results are not listed. The source made the active and inactive calls. Rule for the calls: active = hit-call score of the fitted dose curve at least 0.9, where 1 is the maximum; inconclusive = response in the unintended direction; inactive = score below 0.9.
# Experiments:
# [1] = molecular target: rat CYP1A2, Cyp1a2 (gene 24297) (UniProt P04799); assay: NVS_ADME_rCYP1A2: NovaScreen (NVS) CYP450-related Enzyme Activity (ADME) Assay for rat CYP1A2 (AID 2283115)
# Chain of rat CYP1A2, Cyp1a2 (gene 24297) (P04799 whole entry, looked up): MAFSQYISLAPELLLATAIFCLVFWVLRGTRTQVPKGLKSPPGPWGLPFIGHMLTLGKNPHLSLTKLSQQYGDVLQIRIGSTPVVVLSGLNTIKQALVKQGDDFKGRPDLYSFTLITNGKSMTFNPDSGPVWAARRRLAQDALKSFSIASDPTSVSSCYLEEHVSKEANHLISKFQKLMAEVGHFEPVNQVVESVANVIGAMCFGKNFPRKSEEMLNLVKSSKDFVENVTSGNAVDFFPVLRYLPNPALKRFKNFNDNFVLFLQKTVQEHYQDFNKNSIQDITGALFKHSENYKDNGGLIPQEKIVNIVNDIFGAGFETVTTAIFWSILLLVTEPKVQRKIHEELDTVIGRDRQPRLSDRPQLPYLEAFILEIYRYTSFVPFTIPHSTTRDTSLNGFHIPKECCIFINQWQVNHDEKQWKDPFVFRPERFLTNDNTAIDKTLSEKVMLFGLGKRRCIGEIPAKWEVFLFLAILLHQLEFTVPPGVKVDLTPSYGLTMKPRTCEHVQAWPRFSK
# Outline: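 Cell-free recombinant rat enzyme with fluorogenic substrate, read by fluorescence intensity 1 hour after dosing. Loss of signal versus acetonitrile negative control; primary screen at 10 uM in duplicate, actives followed in concentration series.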
# [2] = system: rat CYP2B1, gene 24300; assay: NVS_ADME_rCYP2B1: NovaScreen (NVS) CYP450-related Enzyme Activity (ADME) Assay for rat CYP2B1 (AID 2283117)
# Outline: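 Recombinant rat CYP2B1 with fluorogenic substrate, read at 0.75 h. Primary screen in duplicate at 10 uM; compounds meeting threshold (e.g., 30% inhibition) re-run in concentration-response up to 20 uM. Fitted against acetonitrile control.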
# [3] = system: rat CYP3A1, gene 25642; assay: NVS_ADME_rCYP3A1: NovaScreen (NVS) CYP450-related Enzyme Activity (ADME) Assay for rat CYP3A1 (AID 2283126)
# Outline: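 Cell-free recombinant CYP assay with fluorescent substrate, read 0.5 h after dosing. Screened at 10 uM in duplicate, hits at up to 20 uM in concentration-response; loss of signal versus acetonitrile baseline.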
# [4] = molecular target: rat CYP3A2, Cyp3a2 (gene 266682) (UniProt P05183); assay: NVS_ADME_rCYP3A2: NovaScreen (NVS) CYP450-related Enzyme Activity (ADME) Assay for rat CYP3A2 (AID 2283128)
# Chain of rat CYP3A2, Cyp3a2 (gene 266682) (P05183 whole entry, looked up): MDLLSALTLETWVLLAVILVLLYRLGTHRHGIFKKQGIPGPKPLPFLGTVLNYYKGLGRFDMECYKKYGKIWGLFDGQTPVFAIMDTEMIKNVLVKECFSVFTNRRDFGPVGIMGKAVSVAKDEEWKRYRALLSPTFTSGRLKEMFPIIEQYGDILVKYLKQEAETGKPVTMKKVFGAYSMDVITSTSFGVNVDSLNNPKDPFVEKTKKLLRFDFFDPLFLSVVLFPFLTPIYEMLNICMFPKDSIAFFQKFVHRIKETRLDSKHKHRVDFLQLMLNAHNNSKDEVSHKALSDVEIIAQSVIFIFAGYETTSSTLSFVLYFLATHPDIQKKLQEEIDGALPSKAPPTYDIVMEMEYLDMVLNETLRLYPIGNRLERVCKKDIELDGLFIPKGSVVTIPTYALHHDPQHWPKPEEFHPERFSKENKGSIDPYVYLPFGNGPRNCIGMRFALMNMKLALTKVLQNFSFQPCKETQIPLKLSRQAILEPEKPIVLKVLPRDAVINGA
# Outline: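 Cell-free rat CYP3A2 enzyme assay with fluorescent substrate, read 0.5 h after dosing. Primary duplicate screen at 10 uM; actives run in concentration-response up to 20 uM, relative to acetonitrile baseline.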
# [5] = molecular target: human Acetylcholinesterase (AChE), ACHE (gene 43) (UniProt P22303); assay: NVS_ENZ_hAChE: NovaScreen (NVS) Enzymatic Assay for human Acetylcholinesterase (AChE) (AID 2283129)
# Chain of human Acetylcholinesterase (AChE), ACHE (gene 43) (P22303 whole entry, looked up): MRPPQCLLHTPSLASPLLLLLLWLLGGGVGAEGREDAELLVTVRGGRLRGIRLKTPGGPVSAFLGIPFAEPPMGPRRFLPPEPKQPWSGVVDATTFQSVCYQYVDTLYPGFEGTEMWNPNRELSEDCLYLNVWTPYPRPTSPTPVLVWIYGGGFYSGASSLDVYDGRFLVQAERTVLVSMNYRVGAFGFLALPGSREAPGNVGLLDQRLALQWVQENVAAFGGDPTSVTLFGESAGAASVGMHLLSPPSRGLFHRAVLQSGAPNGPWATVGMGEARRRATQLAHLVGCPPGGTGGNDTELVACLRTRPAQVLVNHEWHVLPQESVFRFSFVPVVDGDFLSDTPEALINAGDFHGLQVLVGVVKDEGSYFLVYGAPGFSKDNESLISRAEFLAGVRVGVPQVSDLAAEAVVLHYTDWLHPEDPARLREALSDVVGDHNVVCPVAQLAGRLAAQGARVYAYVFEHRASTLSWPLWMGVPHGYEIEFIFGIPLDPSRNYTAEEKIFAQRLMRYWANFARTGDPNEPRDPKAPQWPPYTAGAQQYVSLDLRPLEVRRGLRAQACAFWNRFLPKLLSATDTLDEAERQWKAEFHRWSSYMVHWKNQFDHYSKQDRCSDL
# Outline: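 Cell-free colorimetric enzyme-activity assay; compounds read 0.33 hour after dosing, loss of signal vs DMSO baseline. Primary screen in duplicate at 25 uM single concentration, with active compounds retested in concentration series.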
# [6] = molecular target: human AMP-activated Protein Kinase, alpha 1 (AMPKa1), PRKAA1 (gene 5562) (UniProt Q13131); assay: NVS_ENZ_hAMPKa1: NovaScreen (NVS) Enzymatic Assay for human AMP-activated Protein Kinase, alpha 1 (AMPKa1) (AID 2283130)
# Chain of human AMP-activated Protein Kinase, alpha 1 (AMPKa1), PRKAA1 (gene 5562) (Q13131 whole entry, looked up): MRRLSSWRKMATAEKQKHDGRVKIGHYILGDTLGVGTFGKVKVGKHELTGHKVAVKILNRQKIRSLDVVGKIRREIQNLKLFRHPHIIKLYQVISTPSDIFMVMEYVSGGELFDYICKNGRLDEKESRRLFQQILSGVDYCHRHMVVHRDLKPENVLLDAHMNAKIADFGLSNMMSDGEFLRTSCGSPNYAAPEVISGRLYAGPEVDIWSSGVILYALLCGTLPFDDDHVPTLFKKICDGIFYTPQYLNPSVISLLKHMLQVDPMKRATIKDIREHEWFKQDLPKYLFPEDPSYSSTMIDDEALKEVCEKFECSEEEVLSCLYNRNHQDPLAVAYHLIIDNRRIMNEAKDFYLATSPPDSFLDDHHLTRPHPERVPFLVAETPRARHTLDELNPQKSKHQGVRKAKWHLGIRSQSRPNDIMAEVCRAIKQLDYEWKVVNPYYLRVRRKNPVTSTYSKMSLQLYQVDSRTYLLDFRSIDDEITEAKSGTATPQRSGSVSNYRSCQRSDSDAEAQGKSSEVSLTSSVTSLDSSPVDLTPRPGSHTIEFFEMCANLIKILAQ
# Outline: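 Recombinant human AMPKα1 activity was measured cell-free by fluorescent substrate conversion with electrophoretic mobility-shift separation, 1 h after dosing. Duplicate single-point screening was at 25 uM; actives (≥30% inhibition) were retested in concentration-response up to 50 uM.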
# [7] = molecular target: human Caspase 5 (CASP5), CASP5 (gene 838) (UniProt P51878); assay: NVS_ENZ_hCASP5: NovaScreen (NVS) Enzymatic Assay for human Caspase 5 (CASP5) (AID 2283137)
# Chain of human Caspase 5 (CASP5), CASP5 (gene 838) (P51878 whole entry, looked up): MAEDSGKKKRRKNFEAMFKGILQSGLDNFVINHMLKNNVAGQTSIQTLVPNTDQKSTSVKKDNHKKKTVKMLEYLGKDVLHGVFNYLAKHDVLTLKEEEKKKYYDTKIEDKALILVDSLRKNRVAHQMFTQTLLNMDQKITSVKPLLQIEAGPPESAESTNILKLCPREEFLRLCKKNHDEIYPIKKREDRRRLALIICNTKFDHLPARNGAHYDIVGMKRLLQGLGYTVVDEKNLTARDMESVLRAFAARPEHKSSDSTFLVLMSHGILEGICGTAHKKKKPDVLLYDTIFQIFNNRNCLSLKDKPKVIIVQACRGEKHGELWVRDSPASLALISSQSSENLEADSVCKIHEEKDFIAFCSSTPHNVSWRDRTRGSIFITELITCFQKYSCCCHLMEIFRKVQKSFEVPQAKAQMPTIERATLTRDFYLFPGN
# Outline: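 E. coli-derived enzyme, cell-free, 2 h incubation, fluorescence intensity. 25 uM duplicate single-point; hits → concentration series to 50 uM. DMSO baseline, positive/negative controls on every plate.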
structure (smiles),measurement,setting,value
c1ccc2c(c1)sc1ccccc12,outcome,[1],inactive
O=P(OCC(Br)CBr)(OCC(Br)CBr)OCC(Br)CBr (stereo unspecified),outcome,[1],inactive
CO/N=C(/C(=O)OC)c1ccccc1COc1ccccc1C,outcome,[2],inactive
same,AC50,[3],6.96 µM (active)
same,AC50,[4],6.28 µM (active)
O=c1ssc(Cl)c1Cl,outcome,[2],inactive
CCCCN(CCCC)SN(C)C(=O)Oc1cccc2c1OC(C)(C)C2,AC50,[5],1.31 µM (active)
O=P1(N(CCCl)CCCl)NCCCO1 (stereo unspecified),outcome,[6],inactive
CSC(C)(C)C=NO,outcome,[6],inactive
Cc1ccc2c(c1N)C(=O)c1ccccc1C2=O,AC50,[7],6.72 µM (active)
CCOP(=S)(S)OCC,outcome,[7],inactive
